Data reported in PubChem BioAssay (NCI).
Compounds without any hit were thinned out: in the full panel of roughly 79,000, 15% have a hit. Activity calls are given as the source filed them. No stated cut-off is given here; in the data, active means growth inhibition above about 70%; inactive means the rest.

Columns and labels:
[1] = NCI Yeast Anticancer Drug Screen. Data for the rad50 strain (AID 155);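 further: 0% = growth of vehicle-only cultures of the same strain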; conditions: S. cerevisiae rad50 strain growth inhibition; at 50.0 µM; active compounds read high
In short: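 Relative growth inhibition (compound vs vehicle) was measured in yeast with a defined repair-gene alteration.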

[2] = NCI Yeast Anticancer Drug Screen. Data for the mec2-1 strain (AID 157); conditions: S. cerevisiae mec2-1 strain, at 50.0 µM, active compounds read high
In short: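 Using mec2-1 yeast: add compound, measure growth, express inhibition versus vehicle-treated cultures.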

[3] = NCI Yeast Anticancer Drug Screen. Data for the sgs1 mgt1 strain (AID 161);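 further: 0% = growth of cultures given vehicle only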; conditions: S. cerevisiae sgs1 mgt1 strain, at 50.0 µM, active compounds read high
In short: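 Growth of a repair-deficient yeast mutant was monitored after compound treatment and expressed as inhibition relative to vehicle-treated cultures.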

[4] = NCI Yeast Anticancer Drug Screen. Data for the cln2 rad14 strain (AID 165);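 further: 0% = growth equal to vehicle treated cultures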; conditions: S. cerevisiae cln2 rad14 strain, at 50.0 µM, active compounds read high
In short: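 Yeast strain cln2 rad14, bearing defects in cell cycle control and DNA repair, serves as the test system; values reflect growth inhibition compared with vehicle.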

[5] = NCI Yeast Anticancer Drug Screen. Data for the bub3 strain (AID 167); conditions: S. cerevisiae bub3 mutant strain, at 50.0 µM, active compounds read high
In short: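 Screening used yeast with an engineered genetic alteration affecting cell cycle control. Compound-exposed cultures were compared with vehicle cultures, and reduced growth was taken as inhibition.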

[6] = NCI Yeast Anticancer Drug Screen. Data for the mlh1 rad18 strain (AID 175); conditions: S. cerevisiae mlh1 rad18 strain growth inhibition; at 50.0 µM; active compounds read high
In short: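 Steps: expose repair-defective yeast to compound; measure growth; express inhibition against vehicle-treated controls.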

Measured: growth inhibition

COc1ccc(C2SCC(=O)N2c2nncs2)cc1F (stereo unspecified)
inactive: [1] 6.2% | [2] 1.55% | [3] 20.9% | [4] 2.9% | [5] 12.6% | [6] 20.2%

Cc1cc2c(cc1C)NC1=C(N2)OC(c2cccc(O)c2)C1=O (stereo unspecified)
inactive: [1] 1.9% | [2] -16.9% | [3] 1.55% | [4] 4.4% | [5] -31.4% | [6] 11.8%

O=C(N=C1SCCS1)Nc1cccc(Cl)c1
active: [1] 87%
inactive: [2] 5.7% | [3] 44% | [4] 11.3% | [5] 11.4% | [6] 37.2%

Cc1c2oc3c(C)ccc(C(=O)NCCN4CCN(c5ccccc5)CC4)c3nc-2c(C(=O)NCCN2CCN(c3ccccc3)CC2)c(N)c1=O
inactive: [1] -4.7% | [2] 2.2% | [3] -8.5% | [4] -11.3% | [5] -3.9% | [6] -32.6%

CCOCC1OCCCO1
inactive: [1] -13.5% | [2] 12.4% | [3] 1.6% | [4] -9.85% | [5] -10% | [6] 7.15%

CCCCCCC(C)Cl (stereo unspecified)
inactive: [1] 18.9% | [2] -6.05% | [3] 15.8% | [4] 23.7% | [5] 5.9% | [6] 1.05%

CCNC(CC1CCCCC1)C(=O)O (stereo unspecified)
inactive: [1] -6.15% | [2] 7.5% | [3] -1.8% | [4] 14.2% | [5] 13.2% | [6] 6.35%

CC(C)=C(C)CCC(C)CC(C)O (stereo unspecified)
inactive: [1] -2.9% | [2] -14% | [3] -0.05% | [4] -5.6% | [5] -5.9% | [6] -5.85%

CCCCCCCCCC(=O)OC
inactive: [1] -24.1% | [2] -16.9% | [3] 8.4% | [4] -12.8% | [5] -0.25% | [6] 6.2%

COc1ccccc1C1OC2=C(Nc3ccc(Cl)cc3N2)C1=O (stereo unspecified)
inactive: [1] -6.5% | [2] -17.8% | [3] -17.5% | [4] -7% | [5] -23.7% | [6] -2.95%

CC(C)CC(=O)CCc1ccccc1
inactive: [1] -45% | [2] -19.9% | [3] -46.9% | [4] -6.35% | [5] -29.1% | [6] -3.55%

CCCCOc1ccc2nc(C)cc(N/N=C/c3ccc(OC)c4ccccc34)c2c1
inactive: [1] 46.4% | [2] 19.6% | [3] 44.1% | [4] 42.9% | [5] -2.35% | [6] 41.1%

O=S(=O)(c1ccccc1)N1CCN(S(=O)(=O)c2ccccc2)c2ccccc21
inactive: [1] 58.9% | [2] 23.9% | [3] -3.75% | [4] 3.9% | [5] 43.6% | [6] 53.9%

CCCC(=O)OCC1OC(n2cc(F)c(=O)[nH]c2=O)C(F)C1OC(=O)CCC (stereo unspecified)
inactive: [1] -1.45% | [2] 15.1% | [3] -5.8% | [4] -13.9% | [5] -2.6% | [6] -7.25%

O=C(NN1C(=O)C(Cl)C1c1cccc([N+](=O)[O-])c1)c1ccccc1O (stereo unspecified)
inactive: [1] -17.4% | [2] -26.1% | [3] -37.5% | [4] 1.1% | [5] -27.1% | [6] -25.1%

CCOC(=O)CC1OCCO1
inactive: [1] 7.65% | [2] -3.35% | [3] -24.7% | [4] 5.25% | [5] 2.4% | [6] -5.15%

CC(O)CN1CCN(CC(C)O)C(C)C1 (stereo unspecified)
inactive: [1] -10.1% | [2] 1.65% | [3] 0% | [4] 1.35% | [5] -7.2% | [6] 4.75%

CCCC(=N)OCC
inactive: [1] -3.45% | [2] -27.4% | [3] -20.4% | [4] -0.45% | [5] 3.75% | [6] -5.05%

OCC(CCl)(CCl)CCl
inactive: [1] 31% | [2] 18.1% | [3] 10.8% | [4] 7.45% | [5] 18.2% | [6] 41%

CCSc1cc(N)ncn1
inactive: [1] -39.6% | [2] -18.6% | [3] -11.5% | [4] -4.15% | [5] -14% | [6] -9.75%

CCCC(=O)n1[nH]c(=O)n(C(C)(C)C)c1=O
inactive: [1] 2.3% | [2] -7.65% | [3] 14.8% | [4] 6.4% | [5] 7.5% | [6] -22.8%
